Assay outcomes as filed in PubChem BioAssay.
GLP1R cytotox: cytotoxicity in counter-screen for GLP-1R inverse agonists; HEK293 cAMP-luciferase reporter cells, luminescence, 24 h; Potency, µM (titrated, usually from 38.3 µM), for the others: top-dose activity change, negative = inhibition, actives largely listed as inhibitors; actives 0.13% (n = 410,000);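 also: loss of luciferase light is scored as toxicity; % is scaled to controls: 0 for no effect and ±100 for the full control effect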
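Cells in DMEM/10% Nu serum/1% pen-strep, 1536-well format. Pre-incubated 12 h, dosed with 23 nL compound, incubated a further 24 h. Luciferase detection, 12 min at room temp, luminescence.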
GLP1R ag: agonists of human GLP-1 receptor; HEK293 GLP-1R CRE-luciferase, luminescence, 4-6 h; cells express a hypersensitive GLP-1R form; AID 624172; actives 0.007% (n = 380,000); Potency, µM (titrated, usually from 45.6 µM), for the others: at the top dose activation, usual class: activators; also: % of control where 0% means no effect
GLP1R inv ag: GLP-1 receptor (human) inverse agonism | P43220 | actives 1.6% (n = 410,000) | HEK293 GLP-1R CRE-luciferase, luminescence, 24 h; GLP-1R form is constitutively active | AID 624417 | Potency, µM (series often up to 38.3 µM), for the others: at the top dose activity change, negative = inhibition, actives largely listed as inhibitors; also: % is scaled to controls: 0 for no effect and ±100 for the full control effect; nearly all actives have a fitted effect of over 55% in size
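Inverse agonists were sought by their lowering of basal cAMP reporter luciferase output in HEK293 cells stably carrying constitutively active human GLP-1R, after 24 h compound treatment.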
PTHR1 agonist: activates the human parathyroid hormone receptor PTHR1; Q03431; HEK293 GP2 PTHR1 cells, GloSensor cAMP luminescence, 1 h; Potency, µM (top dose mostly 115 µM), for inactives: at the highest dose activation, usual class: activators; actives 0.075% (n = 410,000); AID 743266; also: nearly all actives have a fitted effect of over 55% in size
Target sequence (Q03431 whole entry, looked up): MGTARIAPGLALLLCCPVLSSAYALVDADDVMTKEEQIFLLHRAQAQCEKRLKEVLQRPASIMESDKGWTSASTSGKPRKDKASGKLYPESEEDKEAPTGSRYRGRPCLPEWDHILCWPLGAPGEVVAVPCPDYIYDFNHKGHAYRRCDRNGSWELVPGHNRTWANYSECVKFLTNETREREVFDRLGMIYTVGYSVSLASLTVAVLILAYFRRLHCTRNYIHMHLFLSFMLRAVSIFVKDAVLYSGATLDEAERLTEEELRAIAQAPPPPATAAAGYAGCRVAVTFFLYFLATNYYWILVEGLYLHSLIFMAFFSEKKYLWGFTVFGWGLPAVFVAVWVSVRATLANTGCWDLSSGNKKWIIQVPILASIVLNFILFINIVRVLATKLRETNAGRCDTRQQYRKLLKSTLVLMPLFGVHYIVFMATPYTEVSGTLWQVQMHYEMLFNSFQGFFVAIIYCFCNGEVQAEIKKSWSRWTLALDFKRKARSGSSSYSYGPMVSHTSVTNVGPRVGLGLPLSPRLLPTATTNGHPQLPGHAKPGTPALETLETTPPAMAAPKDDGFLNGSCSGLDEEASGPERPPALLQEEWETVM
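HEK-293-derived GP2 cells expressing PTHR1 and a GloSensor cAMP reporter, 3,000/well, plated overnight, given luciferin plus IBMX (each 0.5 mM as added) for 1 h at 37 °C, then compound for 1 h at 37 °C. Luminescence was read after 15 min at room temperature.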
Active calls of the source: *; i = inactive; ? = inconclusive; nt = not tested or not shown; [ ] = dose if it differs, or a comment. Most compounds without a hit are left out; they make up all but 1.7% or so of the library. Calls follow the shape of the dose curve; as a rule, active = well fitted curve in the direction sought with a large enough effect; inconclusive = small, poorly fitted or top-dose-only effect, or another doubt; inactive = no such curve, though single readings can be large; an effect the other way counts as inactive or inconclusive. Potency is read from the fitted curve at half-maximal effect.

SMILES | GLP1R cytotox | GLP1R ag | GLP1R inv ag | PTHR1 agonist
CC(C)Cc1ccc(C(C)C(N)=Nc2ccc(O)cc2)cc1 (configuration not stated) | ? | 13% | 13µM* | -6%
CCOC(=O)C1(CCCc2ccccc2)CCN(Cc2nccn2CC)CC1 | 13µM* | 21% | 10µM* | -23%
CC(C)c1ccc(Nc2nc(N3CCOCC3)nc(N3CCOCC3)n2)cc1 | 2% | -1% | ? | i
Cc1cn([C@H]2C[C@H](N=[N+]=[N-])[C@H](CO)O2)c(=O)[nH]c1=O | nt | -4% | nt | nt
COc1cccc(NC(=O)Cc2csc(NC(=O)Nc3ccccc3OC)n2)c1 | ? | -1% | 10µM* | -5%
CCOc1ccc(C(=O)Nc2cc(C)ccn2)cc1 | 4% | -3% | 4µM* | -41%
NC(=S)N/N=C/c1ccccc1OCCSc1ccc(Cl)cc1 | 3.2µM* | 0% | 2.8µM* | -20%
CC(C(=O)Nc1cccnc1)c1ccc([N+](=O)[O-])cc1 (configuration not stated) | 6% | 9% | 17% | i
CCN(CC)c1ccc(NC(=O)CN2CCN(CC(=O)Nc3ccc(F)cc3)CC2)cc1 | -5% | -2% | 13µM* | i
Cc1ccc(NC(=O)c2ccc(OCC3CCCO3)cc2)nc1 (configuration not stated) | -5% | -17% | ? | -33%
COc1ccc(C(NC(=O)C2CCN(C/C=C/c3ccc(OC(C)=O)c(OC)c3)CC2)c2ccccn2)cc1 (configuration not stated) | -19% | -7% | ? | -6%
COc1cc(NC(=O)c2cnc(N)s2)cc(C(=O)Nc2cccc(C(F)(F)F)c2)c1 | 13% | -1% | 13µM* | -35%
CCOC(=O)c1cc(-c2ccccc2)n(-c2cccc(C(=O)Nc3cccc(C(C)=O)c3)c2)c1C | -26% | nt | 5.6µM* | -40%
CC1=Nc2cc(C(=O)NCCc3ccccc3)ccc2Sc2c(C)ccc(C)c21 | ? | 11% | ? | i
COc1cc2c(cc1OC)C(c1ccccc1C)CC(=O)N2 (configuration not stated) | -7% | 12% | 19% | -4%
CCCOc1ccc(-c2nc(N3CCN(C)CC3)c3ccccc3n2)cc1 | -8% | 34% | ? | -3%
CCC(C)NC(=O)CO/N=C/c1ccccc1OC(F)F (configuration not stated) | 16% | 3% | 17% | i
Cc1ccc(S(=O)(=O)N2CCCCC2)cc1C(=O)OC(C)C(=O)NC1CCCCC1C (configuration not stated) | 14% | 7% | ? | -38%
CCN(CC)c1ccc(/C=N/N(c2ccccc2)c2ccccc2)c(O)c1 | 22% | -2% | 6.3µM* | -36%
O=C(Cc1cccc(C(F)(F)F)c1)Nc1ccccc1N1CCCC1 | 5% | 14% | 10µM* | -84%
NS(=O)(=O)c1ccc(NC(=O)Nc2ccc(S(N)(=O)=O)cc2)cc1 | 12% | 0% | 0% | ?
COc1ccc(C(C)=O)cc1COC(=O)c1ccc(S(=O)(=O)N(C)C)cc1 | 0% | 0% | 34% | -21%
O=C(OCc1cn([C@@H]2CN(C(=O)C3CCCCC3)[C@@H](c3ccccc3)C[C@H]2O)nn1)c1ccccc1 | -13% | -4% | -4% | -16%
CC(=O)c1cccc(NC(=O)CCn2c(=S)oc3ccccc32)c1 | 2% | 15% | 13% | i
CCCCSc1nc2c([nH]1)c(=S)n(C)c(=O)n2C | ? | -7% | ? | -10%
SMILES | GLP1R cytotox | GLP1R ag | GLP1R inv ag | PTHR1 agonist
COc1ccc(C(c2nnnn2C2CCCC2)N2CCC(C)CC2)c(OC)c1 (configuration not stated) | -7% | 6% | 10µM* | -29%
CCOc1ccc(NC(=O)c2ccccn2)cc1 | -9% | -28% | 2µM* | -92%
CNC(=S)N(Cc1ccc(OC)cc1)C1CC(=O)N(c2ccc(Cl)cc2)C1=O (configuration not stated) | -16% | -2% | 11µM* | -40%
CCCC(=NC(C)CC)C1=C(O)CC(c2ccccc2)CC1=O (configuration not stated) | 8% | 10% | 10µM* | -6%
Cc1ccc(-c2nnc(SCC(=O)NC(C)(C)C)nc2-c2ccc(C)cc2)cc1 | 0% | nt | 11µM* | -11%
O=C(N/C(=C\c1ccccc1)C(=O)N1CCCCC1)c1ccc(Br)o1 | 4% | -4% | 10µM* | -34%
CN1C2C(Br)CCCCN2c2ccc(F)cc2S1(=O)=O (configuration not stated) | 1% | -1% | -8% | i
CC(=O)c1ccc(OCCCC(=O)Nc2ccc(Cl)c(S(=O)(=O)N3CCOCC3)c2)cc1 | -7% | 2% | 1% | -47%
O=C(CSc1nc2ccccc2s1)N1N=C(c2cccs2)CC1c1ccc(F)cc1 (configuration not stated) | -2% | -7% | 4µM* | -7%
COc1ccc(OCc2cc(C(=O)NC(C)Cc3cnccn3)no2)c(Cl)c1 (configuration not stated) | 0% | -6% | ? | i
CCOc1ccc2nc(NS(=O)(=O)Cc3ccccc3)sc2c1 | ? | 4% | 10µM* | i
Cc1[nH]c2ccc(F)cc2c1CCN(Cc1cccnc1)C(=S)Nc1cccc(F)c1 | -11% | 13% | 10µM* | -8%
CCOC(=O)C(=NCCCN(C)C)NNc1ccc(Br)cc1 | ? | -1% | 4µM* | 24%
COCCn1c(N)c(N(Cc2ccccc2)C(=O)c2cc3ccccc3o2)c(=O)[nH]c1=O | 16%[0.307 µM] | 0% | 4%[0.307 µM] | i
CSCC[C@H](NC(=O)[C@@H](Cc1ccc(O[S+](=O)([O-])O)cc1)NC(=O)[C@H](N)CC(=O)O)C(=O)NCC(=O)N[C@@H](Cc1c[nH]c2ccccc12)C(=O)N[C@H](CCSC)C(=O)N[C@H](CC(=O)O)C(=O)N[C@@H](Cc1ccccc1)C(N)=O | nt | 0% | nt | nt
Cc1ccc(CN(C)C(=O)CN2C(=O)NC3(CCCc4ccccc43)C2=O)c(C)c1 (configuration not stated) | 1% | 3% | 3.2µM* | -29%
COc1ccccc1CNCc1cc(OC)c(OC)cc1OC | 1% | -9% | 1% | -25%[57.5 µM]
O=C(OCc1ccccc1)N1CCC2CC1c1cc(N3CCOCC3)ccc12 (configuration not stated) | 15% | 10% | ? | -48%
CO[C@@H]1[C@@H]([C@H](C)[C@@H]2O[C@@]3(CC[C@@](C)([C@H]4CC[C@@](C)([C@H]5O[C@H]([C@H]6O[C@](C)(O)[C@H](C)C[C@@H]6C)C[C@H]5O[C@H]5C[C@@H](OC)[C@H](OC)[C@@H](C)O5)O4)O3)C[C@@H](O)[C@@H]2C)O[C@@](O)(CC(=O)O)[C@H](C)[C@H]1OC | nt | -4% | nt | nt
c1cncc(-c2nc(NCCCN3CCOCC3)c3c4c(sc3n2)CCC4)c1 | 6% | 22% | 11µM* | i
CCOc1ccc(CCNC(=O)c2cn(C)c3ccc(S(=O)(=O)N4CCCCCC4)cc3c2=O)cc1OCC | 1% | nt | 6% | i
CC1CCCC(NC(=O)c2cccc(S(=O)(=O)N3CCN(c4ccccc4)CC3)c2)C1C (configuration not stated) | -11% | -3% | -22% | -39%
